Data on eleven compounds can be found in PubChem BioAssay (NCATS).

Structures are written as SMILES. Values without a mark were called inactive. Results filed as inconclusive are left out. Calls of active or inactive are those of the source. Unless noted, calls come from the whole dose curve; as a rule, active = well fitted curve in the direction sought with a large enough effect; inconclusive = small, poorly fitted or top-dose-only effect, or another doubt; inactive = no such curve, though single readings can be large; an effect the other way counts as inactive or inconclusive.

In test [1] the target is Lysosomal acid glucosylceramidase (Homo sapiens) (UniProt P04062). Description: Glucocerebrosidase-p2 (AID 348; in the data active = potency below about 10 µM; note: potency is the fitted concentration of half-maximal effect). As to conditions: purified GBA, blue fluorogenic substrate, 40 min. Put shortly: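 Normal human glucocerebrosidase (0.2 nM) with blue fluorogenic substrate (80 uM final) in citrate/phosphate pH 5.9 with 10mM sodium taurocholate, 0.01% tween-20; 40 min RT, NaOH/glycine stop; fluorescence Ex 365/Em 440; AC50 from a titration from 0.6 nM upwards.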

Test [2] addresses Cytochrome P450 1A2 (Homo sapiens) (UniProt P05177). Description: p450-cyp1a2 (AID 410; calls by dose curve; note: potency is the fitted concentration of half-maximal effect). Conditions: recombinant CYP1A2, luciferin-ME demethylation, luminescence; series mostly up to 57 µM. Put shortly: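 O-Demethylation of luciferin 6' methyl ether by human CYP1A2 is monitored as luciferase luminescence. Substrate sits at Km (100uM); enzyme is 20nM. Values are scaled to 57 uM furafylline as maximal inhibition.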

The target of test [3] is Glucocorticoid receptor (Homo sapiens) (UniProt P04150). In words: GR-EFC Redistribution (AID 451; calls by dose curve; note: potency is the fitted concentration of half-maximal effect). Conditions: CHO-K1 GR-EFC translocation, beta-gal luminescence, 2 h. Put shortly:
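Translocation of GR-ED fusion to nuclear EA restores b-gal, read by luminescence after 1 h room-temperature detection. Engineered CHO-K1 biosensor cells, 1,000/well, exposed 2 h at 37 C to titrations up to 46 uM final.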

Test [4] deals with Mitogen-activated protein kinase 10 (Mus musculus) (UniProt Q61831). Description: JNK3 AlphaScreen Assay (AID 530; active = well fitted curve in either direction with a large enough effect, not every such curve was filed as active;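 note: kinase came from lysate of stimulated human HepG2 cells; signal reports phosphorylation of biotinylated GST-cJun 1-79 at Ser73 with 10 µM ATP; % is set by controls: 0 for no effect and ±100 for the full control effect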). Conditions: JNK3 lysate, c-Jun phosphorylation; series mostly up to 57.1 µM. Put shortly: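 qHTS titrations with 15 min compound pre-incubation before adding ATP (10 uM final). Read-out: AlphaScreen of Ser73-phosphorylated biotin-GST-cJun using HepG2 lysate JNK3 activated by IL-1β and TNFα.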

Test [5] addresses 3',5'-cyclic-AMP phosphodiesterase 4B (Homo sapiens) (UniProt Q07343). Description: qHTS Assay for Inhibitors of PDE-IV (AID 607; active = well fitted activation curve with a large enough effect in the main read-out, with a control signal flat, not every such curve was filed as active; note: % of control where 0% means no effect). Conditions: HEK293 ACTOne CNG channel cells, membrane potential fluorescence; series mostly up to 22.9 µM. Put shortly: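 ACTOne HEK293 cells carry a modified cAMP-gated CNG channel and express endogenous PDE4; plated 1000 cells/well, compounds up to 22.9 uM final. Membrane-potential dye fluorescence (ex 535/em 590) was read; parental cells received 10 uM forskolin + 100 uM RO 20-1724.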

Test [6] deals with Cytochrome P450 3A4 (Homo sapiens) (UniProt P08684). Description: qHTS Assay for Activators of Cytochrome P450 3A4 (AID 885). Note: nearly all actives have a fitted effect of over 65% in size. Conditions: recombinant CYP3A4, Luciferin-PPXE luminescence, 60 min; series mostly up to 57.1 µM. Put shortly:
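CYP3A4 activity: Luciferin-PPXE O-dealkylation, 25uM substrate, 200mM KPO4, RT throughout. Read-out is luciferase luminescence; higher values reflect activation.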

For test [7], the target named is Dual specificity protein kinase CLK4 (Homo sapiens) (UniProt Q9HAZ1). Description: qHTS Assay for Inhibitors of CDC-like Kinase 4 (ADP-Glo Assay) (AID 1771). Note: nearly all actives have a fitted effect of over 70% in size. Note: potency is the fitted concentration of half-maximal effect. As to conditions: recombinant CLK4, ADP-Glo luminescence; series mostly up to 80 µM. Put shortly:
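Compounds are pin-transferred onto substrate mix (100 uM RS peptide, 1 uM ATP), then 25 nM Clk4 is added. After 1 hr at room temperature, ADP-Glo reagent runs 45 min, detection reagent 30 min, then luminescence is read.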
For orientation: qHTS replaces the single test concentration by a dilution series.

Test [8] has the same target. In words: qHTS Assay for Inhibitors of CDC-like Kinase 4 (ADP-FP Assay) (AID 1795). Note: nearly all actives have a fitted effect of over 60% in size. Note: potency is the fitted concentration of half-maximal effect. Conditions: Transcreener ADP fluorescence polarization; series mostly up to 50 µM. Put shortly: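 Recombinant Clk4 (6.25 nM) phosphorylated 100 uM RS repeat peptide with 1 uM ATP in 25 mM Tris pH 7.5, 10 mM MgCl2, 0.5 mM EGTA, 2.5 mM DTT, 0.01% Triton X-100 for 1 h. ADP was detected by Transcreener ADP2 competitive fluorescence polarization after 30 min at room temperature.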

Test [9] concerns the target Ubiquitin carboxyl-terminal hydrolase 1 (Homo sapiens) (UniProt O94782). Description: Inhibitors of USP1/UAF1: Pilot qHTS (AID 504865).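 Note: rhodamine fluorescence freed from ubiquitin-rhodamine substrate followed over time; top concentration of the series differs between compounds; % is set by controls: 0 for no effect and ±100 for the full control effect; nearly all actives have a fitted effect of over 35% in size.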 Conditions: purified USP1/UAF1, Ub-rhodamine cleavage fluorescence; series mostly up to 54.9 µM. Put shortly:
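USP1/UAF1 complex at 1 nM preincubated 15 min at room temperature with compound, then Ub-Rho substrate added at 150 nM final. Fluorescence (480/540 nm) read kinetically in 50 mM HEPES pH 7.8, 0.5 mM EDTA, 1 mM TCEP, 0.1 mg/ml BSA, 0.01% Tween-20.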

A short description of test [10]: AP1 Signaling Pathway (AID 357; active = well fitted curve in either direction with a large enough effect, not every such curve was filed as active;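 note: ME-180 reporter cells stimulated with EGF at its EC50 level; % is set by controls: 0 for no effect and ±100 for the full control effect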). As to conditions: ME-180 AP-1-bla reporter, EGF-induced, beta-lactamase ratio, 5 h; at 7.69 µM (top of the series) unless noted. Put shortly: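 Titration-series screen for positive or negative modulators of EC50 EGF-induced signaling in ME-180 cells carrying an AP-1-driven beta-lactamase reporter. After 5 hours at 37 degrees Celsius, CCF4 460nm/530nm emission ratio gave %Activity; AC50 values derived.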

A short description of test [11]: NFAT Signaling Pathway (AID 444; active = well fitted curve in either direction with a large enough effect, not every such curve was filed as active;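 note: carbachol stimulus at about its EC50 of 1 µM final; % is set by controls: 0 for no effect and ±100 for the full control effect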). Conditions: Jurkat NFAT-bla M1, carbachol, beta-lactamase ratio, 5 h; at 7.69 µM (top of the series) unless noted. Put shortly: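 Read-out: CCF4 FRET ratio (460 nm/530 nm) after 1 h RT dye loading, used for %activity and AC50 from titration series. Cells: Jurkat NFAT-β-lactamase/M1 line, treated with compound plus 1 uM carbachol for 5 h, 37 °C.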

Test [12] can be described thus: Stat Signaling Pathway (AID 446; active = well fitted curve in either direction with a large enough effect, not every such curve was filed as active;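 note: ME-180 cervical cancer cells given 40 pM IL-6 alongside compound; SIE-controlled beta-lactamase reporter measured as 460/530 nm FRET emission ratio; % is set by controls: 0 for no effect and ±100 for the full control effect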). Conditions: ME-180 (cervical carcinoma) SIE beta-lactamase reporter, IL-6 stimulated, 5 h; series mostly up to 7.69 µM. Put shortly: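 Compound effects on IL-6-induced STAT reporter activity were measured in ME-180 cells. After overnight culture, cells were co-treated with 40 pM IL-6 for 5 hrs before beta-lactamase substrate loading at room temperature.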

For test [13], the target named is Glucocorticoid receptor (Homo sapiens) (UniProt P04150). Description: GR-GFP Redistribution (AID 450;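 active = compounds whose dose series gives a full or clear partial fitted curve of increased nuclear translocation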; note: potency is the fitted concentration of half-maximal effect). As to conditions: U2OS GR-GFP nuclear translocation, laser cytometry, 2 h.
Test [14] concerns the target Dual specificity protein kinase CLK4 (Homo sapiens) (UniProt Q9HAZ1). In words: qHTS Assay for Inhibitors of CDC-like Kinase 4 (Kinase-Glo Assay) (AID 1770). Note: nearly all actives have a fitted effect of over 65% in size. Note: potency is the fitted concentration of half-maximal effect. As to conditions: recombinant Clk4, Kinase-Glo ATP depletion luminescence; series mostly up to 66.7 µM. Put shortly:
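25 nM Clk4 with 100 uM RS repeat peptide and 1 uM ATP (final) in Tris pH7.5, 10 mM MgCl2, 4.5 h at room temperature. Remaining ATP measured by Kinase-Glo luciferase luminescence.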

For test [15], the target named is Cytochrome P450 3A4 (Homo sapiens) (UniProt P08684). In words: qHTS Assay for Inhibitors and Substrates of Cytochrome P450 3A4 (AID 884). Note: potency is the fitted concentration of half-maximal effect; nearly all actives have a fitted effect of over 50% in size. As to conditions: recombinant CYP3A4, Luciferin-PPXE luminescence; series mostly up to 57.1 µM. Put shortly:
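Luminescent readout of luciferin produced by CYP3A4 (20 nM) dealkylation of Luciferin-PPXE, 25 uM (its KM). NADPH-driven reaction ran 60 min at RT after 10 min compound preincubation; data scaled to 57 uM ketoconazole as 100% inhibition.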

The target of test [16] is Cytochrome P450 2D6 (Homo sapiens) (UniProt P10635). Description: qHTS Assay for Inhibitors and Substrates of Cytochrome P450 2D6 (AID 891). Note: potency is the fitted concentration of half-maximal effect; nearly all actives have a fitted effect of over 60% in size. Conditions: recombinant CYP2D6, luciferin-ME EGE luminescence; series mostly up to 57.1 µM. Put shortly: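 Luminescent read-out of luciferin formed by 5 nM human CYP2D6 demethylating 30 uM Luciferin-ME EGE (Km level) over 60 min at room temperature after NADPH regeneration addition. Data normalized to full inhibition by 1.43 uM quinidine.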

Test [17] has as its target Cytochrome P450 2C19 (Homo sapiens) (UniProt P33261). In words: qHTS Assay for Inhibitors and Substrates of Cytochrome P450 2C19 (AID 899). Note: potency is the fitted concentration of half-maximal effect; nearly all actives have a fitted effect of over 60% in size. Conditions: recombinant CYP2C19, luciferin-H EGE luminescence; series mostly up to 57.1 µM. Put shortly: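 Reactions contain 5nM enzyme, 10uM Luciferin-H EGE (KM) and 50mM KPO4; compound preincubates 10 min at 37C, NADPH regeneration starts turnover for 60 min. Luminescence after detection reagent gives activity.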

Lysosomal acid glucosylceramidase (Homo sapiens), sequence (P04062 whole entry, looked up): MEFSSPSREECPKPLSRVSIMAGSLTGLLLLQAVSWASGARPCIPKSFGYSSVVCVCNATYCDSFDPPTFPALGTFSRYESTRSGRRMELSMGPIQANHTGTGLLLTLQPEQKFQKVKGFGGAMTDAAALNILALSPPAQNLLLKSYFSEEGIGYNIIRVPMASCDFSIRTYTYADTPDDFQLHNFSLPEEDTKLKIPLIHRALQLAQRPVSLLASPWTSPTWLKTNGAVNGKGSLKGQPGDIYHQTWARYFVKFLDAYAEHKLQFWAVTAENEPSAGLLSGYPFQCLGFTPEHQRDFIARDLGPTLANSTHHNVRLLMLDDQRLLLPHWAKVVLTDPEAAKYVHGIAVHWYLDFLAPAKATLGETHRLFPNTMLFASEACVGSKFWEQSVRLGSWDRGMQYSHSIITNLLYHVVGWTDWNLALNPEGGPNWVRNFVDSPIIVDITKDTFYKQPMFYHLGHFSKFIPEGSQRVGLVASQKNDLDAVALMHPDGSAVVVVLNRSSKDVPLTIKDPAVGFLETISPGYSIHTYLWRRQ
Dual specificity protein kinase CLK4 (Homo sapiens), sequence (Q9HAZ1 whole entry, looked up): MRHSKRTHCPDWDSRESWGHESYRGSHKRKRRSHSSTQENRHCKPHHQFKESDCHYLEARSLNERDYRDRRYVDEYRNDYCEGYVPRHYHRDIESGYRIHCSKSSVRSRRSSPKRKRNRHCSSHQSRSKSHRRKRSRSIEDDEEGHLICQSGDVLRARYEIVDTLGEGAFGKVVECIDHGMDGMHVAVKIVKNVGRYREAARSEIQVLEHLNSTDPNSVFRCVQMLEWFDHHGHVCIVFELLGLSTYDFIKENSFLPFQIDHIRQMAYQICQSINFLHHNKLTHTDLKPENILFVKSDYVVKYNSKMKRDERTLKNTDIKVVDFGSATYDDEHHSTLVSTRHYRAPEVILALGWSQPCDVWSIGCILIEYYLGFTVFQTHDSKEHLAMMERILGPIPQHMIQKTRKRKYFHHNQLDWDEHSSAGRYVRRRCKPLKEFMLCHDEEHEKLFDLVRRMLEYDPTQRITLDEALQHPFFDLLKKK
Glucocorticoid receptor (Homo sapiens), sequence (P04150 whole entry, looked up, the tested form may be a part): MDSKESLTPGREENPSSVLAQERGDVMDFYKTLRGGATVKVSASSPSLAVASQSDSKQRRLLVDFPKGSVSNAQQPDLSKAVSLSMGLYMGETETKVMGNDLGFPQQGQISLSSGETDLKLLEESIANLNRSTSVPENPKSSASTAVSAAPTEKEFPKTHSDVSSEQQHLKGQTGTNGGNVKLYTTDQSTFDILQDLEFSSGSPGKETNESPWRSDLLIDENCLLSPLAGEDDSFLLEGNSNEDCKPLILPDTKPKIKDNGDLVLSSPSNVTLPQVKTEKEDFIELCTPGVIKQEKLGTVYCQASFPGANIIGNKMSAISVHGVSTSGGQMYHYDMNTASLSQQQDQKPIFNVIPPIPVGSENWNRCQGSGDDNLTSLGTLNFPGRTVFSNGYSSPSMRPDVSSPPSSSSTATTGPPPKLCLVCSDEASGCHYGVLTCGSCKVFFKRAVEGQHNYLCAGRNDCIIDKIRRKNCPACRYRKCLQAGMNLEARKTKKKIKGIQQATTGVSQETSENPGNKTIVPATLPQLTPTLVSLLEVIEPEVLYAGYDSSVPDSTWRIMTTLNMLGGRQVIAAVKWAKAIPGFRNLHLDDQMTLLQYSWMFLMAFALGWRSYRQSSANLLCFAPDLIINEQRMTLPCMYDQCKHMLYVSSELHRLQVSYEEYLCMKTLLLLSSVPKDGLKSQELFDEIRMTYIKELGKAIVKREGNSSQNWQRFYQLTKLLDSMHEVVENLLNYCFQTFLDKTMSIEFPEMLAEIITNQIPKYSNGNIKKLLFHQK
Cytochrome P450 1A2 (Homo sapiens), sequence (P05177 whole entry, looked up): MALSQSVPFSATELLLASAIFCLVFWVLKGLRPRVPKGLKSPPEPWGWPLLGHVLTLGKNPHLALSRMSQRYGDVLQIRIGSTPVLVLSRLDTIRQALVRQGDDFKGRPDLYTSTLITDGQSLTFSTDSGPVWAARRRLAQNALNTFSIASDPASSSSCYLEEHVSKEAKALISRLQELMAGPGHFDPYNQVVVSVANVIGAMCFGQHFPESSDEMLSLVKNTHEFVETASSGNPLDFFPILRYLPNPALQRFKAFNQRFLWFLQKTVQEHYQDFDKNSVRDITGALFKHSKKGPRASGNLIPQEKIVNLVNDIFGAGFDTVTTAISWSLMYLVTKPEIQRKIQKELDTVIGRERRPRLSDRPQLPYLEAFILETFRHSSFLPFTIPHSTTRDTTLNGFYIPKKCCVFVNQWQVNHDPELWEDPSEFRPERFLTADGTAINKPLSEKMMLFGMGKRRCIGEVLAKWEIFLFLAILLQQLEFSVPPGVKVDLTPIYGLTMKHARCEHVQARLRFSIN
3',5'-cyclic-AMP phosphodiesterase 4B (Homo sapiens), sequence (Q07343 whole entry, looked up): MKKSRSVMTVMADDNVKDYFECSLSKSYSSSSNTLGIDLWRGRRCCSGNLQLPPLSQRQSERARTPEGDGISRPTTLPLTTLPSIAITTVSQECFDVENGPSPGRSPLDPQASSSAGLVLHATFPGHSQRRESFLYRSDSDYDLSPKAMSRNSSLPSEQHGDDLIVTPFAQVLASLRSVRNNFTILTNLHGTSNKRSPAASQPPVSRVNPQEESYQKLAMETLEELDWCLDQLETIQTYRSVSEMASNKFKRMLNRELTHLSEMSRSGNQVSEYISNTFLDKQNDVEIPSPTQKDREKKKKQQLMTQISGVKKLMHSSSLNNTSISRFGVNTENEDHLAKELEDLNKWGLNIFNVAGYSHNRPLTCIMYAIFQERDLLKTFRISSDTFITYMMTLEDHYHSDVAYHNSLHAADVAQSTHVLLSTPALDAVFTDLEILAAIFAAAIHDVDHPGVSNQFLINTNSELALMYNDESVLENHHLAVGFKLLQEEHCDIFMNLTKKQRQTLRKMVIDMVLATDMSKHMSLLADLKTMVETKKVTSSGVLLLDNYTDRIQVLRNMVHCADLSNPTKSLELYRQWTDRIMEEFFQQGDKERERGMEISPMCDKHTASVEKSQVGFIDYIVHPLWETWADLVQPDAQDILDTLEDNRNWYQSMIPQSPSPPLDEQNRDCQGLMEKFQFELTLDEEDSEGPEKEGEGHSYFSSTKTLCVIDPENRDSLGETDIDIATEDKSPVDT
Ubiquitin carboxyl-terminal hydrolase 1 (Homo sapiens), sequence (O94782 whole entry, looked up): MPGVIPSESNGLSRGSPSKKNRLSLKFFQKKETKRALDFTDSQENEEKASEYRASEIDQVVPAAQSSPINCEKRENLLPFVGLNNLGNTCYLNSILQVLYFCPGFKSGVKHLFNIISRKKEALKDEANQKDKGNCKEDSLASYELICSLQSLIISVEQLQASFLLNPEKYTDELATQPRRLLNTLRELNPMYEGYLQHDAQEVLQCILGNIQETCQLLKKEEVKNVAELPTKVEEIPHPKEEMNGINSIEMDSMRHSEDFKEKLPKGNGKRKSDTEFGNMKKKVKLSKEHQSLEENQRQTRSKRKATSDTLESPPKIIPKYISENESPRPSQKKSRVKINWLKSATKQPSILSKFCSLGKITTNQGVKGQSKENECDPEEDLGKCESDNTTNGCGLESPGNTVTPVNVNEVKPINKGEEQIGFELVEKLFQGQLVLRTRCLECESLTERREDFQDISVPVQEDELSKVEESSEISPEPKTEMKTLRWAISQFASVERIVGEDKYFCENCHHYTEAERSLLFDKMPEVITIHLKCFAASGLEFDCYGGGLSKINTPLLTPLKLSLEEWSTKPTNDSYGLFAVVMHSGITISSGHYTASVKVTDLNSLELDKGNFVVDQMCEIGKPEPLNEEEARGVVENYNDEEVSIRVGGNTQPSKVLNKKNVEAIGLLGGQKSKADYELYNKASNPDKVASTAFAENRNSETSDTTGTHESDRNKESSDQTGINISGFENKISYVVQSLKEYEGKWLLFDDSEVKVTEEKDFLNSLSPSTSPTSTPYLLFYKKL
Cytochrome P450 3A4 (Homo sapiens), sequence (P08684 whole entry, looked up): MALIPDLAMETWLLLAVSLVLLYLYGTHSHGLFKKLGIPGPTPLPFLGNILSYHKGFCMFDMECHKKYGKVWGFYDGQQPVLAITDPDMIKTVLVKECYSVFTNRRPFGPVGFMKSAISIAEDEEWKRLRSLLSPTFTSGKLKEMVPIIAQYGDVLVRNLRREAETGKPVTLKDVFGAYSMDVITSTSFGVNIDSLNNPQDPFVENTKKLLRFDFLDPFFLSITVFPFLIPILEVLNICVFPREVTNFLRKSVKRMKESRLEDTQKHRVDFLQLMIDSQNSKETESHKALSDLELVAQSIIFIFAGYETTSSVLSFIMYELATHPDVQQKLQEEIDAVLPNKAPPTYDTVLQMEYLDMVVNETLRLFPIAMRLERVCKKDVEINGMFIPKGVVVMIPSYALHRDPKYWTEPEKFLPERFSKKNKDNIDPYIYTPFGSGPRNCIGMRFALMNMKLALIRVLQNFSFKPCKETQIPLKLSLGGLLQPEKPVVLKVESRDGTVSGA
Cytochrome P450 2C19 (Homo sapiens), sequence (P33261 whole entry, looked up): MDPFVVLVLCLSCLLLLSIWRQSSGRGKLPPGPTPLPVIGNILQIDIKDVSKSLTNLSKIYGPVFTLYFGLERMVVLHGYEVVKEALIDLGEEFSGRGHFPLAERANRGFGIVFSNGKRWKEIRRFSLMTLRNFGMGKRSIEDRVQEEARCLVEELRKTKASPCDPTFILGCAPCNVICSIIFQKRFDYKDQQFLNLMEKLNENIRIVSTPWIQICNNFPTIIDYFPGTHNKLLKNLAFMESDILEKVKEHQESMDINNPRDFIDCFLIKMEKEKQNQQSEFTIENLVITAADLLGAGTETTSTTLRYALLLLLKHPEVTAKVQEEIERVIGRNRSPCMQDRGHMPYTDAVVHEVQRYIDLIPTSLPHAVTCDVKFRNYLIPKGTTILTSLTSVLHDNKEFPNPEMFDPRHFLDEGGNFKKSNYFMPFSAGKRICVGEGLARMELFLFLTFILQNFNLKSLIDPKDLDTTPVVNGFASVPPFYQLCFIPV

With `COCCn1c(=O)c(-c2cccs2)nc2cnc(N3CCNCC3)nc21`, the Potency in test [1] was over 11.4 µM; in test [2], 3.98 µM (active); in test [3], over 46 µM. Further, the Potency result in [4], in [5], in test [7], in test [8] and in [9] was “inactive” in each case. For the same compound, the outcome in test [6] was inactive.
As for `COc1ccccc1CNc1ccnc(-c2cccc(NS(C)(=O)=O)c2)n1`, the Potency in test [1] is over 11.4 µM; in test [13], over 46 µM; in test [3] it was over 46 µM; in test [14], 28.2 µM (active); in test [7] it was 25.1 µM (active). Further, the activity change, negative = inhibition is -17.8% in test [10] and 2.18% in test [11]. For the same compound, in test [12], the call was inactive. For the same compound, the Potency entry in [4] and in [5] was “inactive” each time.
Regarding `COc1ccccc1CNc1ncncc1-c1ccc2c(c1)OCO2`, the Potency in test [1] is over 11.4 µM; in test [2], 0.158 µM (active); in test [13], over 46 µM; in test [3], over 46 µM; in test [15], 0.199 µM (active); in test [16], 2.51 µM (active). Besides, the Potency is 2 µM (active) in test [7] and 1 µM (active) in test [8]. Besides, the figures for the activity change, negative = inhibition in test [10] and in test [11] were -21.5% and -11.1%, respectively. The outcome in test [12] and in test [6] was inactive. Moreover, the Potency result in [4] and in test [9] was “inactive” throughout.
Turning to `c1ccc2c(NCCN3CCOCC3)nc(-c3ccc4c(c3)OCO4)nc2c1`, the Potency in test [1] is over 11.4 µM; in [13], over 46 µM; in test [3] it was over 46 µM. The activity change, negative = inhibition was -11.7% in test [10] and 12.2% in test [11]. In [12], the call was inactive. Besides, the Potency entry in test [4], in test [5], in test [14], in test [8] and in [9] was “inactive” in each case.
In the case of `COCCn1c(=O)c(CCc2ccccc2)nc2cnc(N(C)C)nc21`, the Potency in test [1] was over 11.4 µM; in [2], 1.26 µM (active); in [13], over 9.22 µM; in test [3] it was over 46 µM. The activity change, negative = inhibition in test [10] was -26.9%; in [11], 3.37%. For the same compound, the compound was classed as inactive in test [12] and in test [6]. Further, the Potency result in [7], in test [8] and in test [9] was “inactive” in each case.
`COc1ccc2[nH]cc(CCNc3ncnc4ccc(-c5cccc(C#N)c5)cc34)c2c1`: the Potency in test [1] is over 11.4 µM; in test [2], 2.51 µM (active); in test [13], over 46 µM; in test [3], over 46 µM; in [15], 2.51 µM (active); in [17], 7.94 µM (active). The Potency in [14] was 12.6 µM (active); in [7], 15.8 µM (active). Besides, the outcome in test [12] and in test [6] was inactive. Also, the Potency result in [9] was “inactive”.
Take `CN1CCN(c2ncc3nc(CCc4ccccc4)c(=O)n(CCc4ccccc4)c3n2)CC1`: the Potency is over 11.4 µM in test [1], over 9.22 µM in test [13] and over 46 µM in test [3]. Further, the figures for the activity change, negative = inhibition in [10] and in [11] were -6.08% and -18.1%, respectively. Also, the compound was called inactive in [12]. For the same compound, the Potency result in [4], in [7], in [8] and in test [9] was “inactive” each time.
On to `Clc1ccccc1-c1ccc2ncnc(NCCN3CCOCC3)c2c1`, for which the Potency is 5.01 µM (active) in test [2]; over 46 µM in test [13]; over 46 µM in test [3]; 5.01 µM (active) in [15]; 28.2 µM (active) in [14]; 25.1 µM (active) in test [7]. Also, in [11], the activity change, negative = inhibition was 13.8%. The outcome in [12] and in [6] was inactive. Also, the Potency result in test [4] and in test [9] was “inactive” each time.
As for `COCCn1c(=O)c(-c2cccc(C#N)c2)nc2cnc(Oc3cccc(Cl)c3)nc21`, the Potency in [1] is over 11.4 µM; in test [13] it was over 9.22 µM; in test [3], over 46 µM. The activity change, negative = inhibition was -5.9% in [10] and -4.85% in [11]. The compound was classed as inactive in test [12]. Besides, the Potency result in [4], in [5], in test [7], in test [8] and in test [9] was “inactive” each time.
`CCNc1ncc2ncc(=O)n(Cc3cccc(OC)c3)c2n1`: the Potency in [1] is over 11.4 µM; in [2], 3.98 µM (active); in [13] it was over 9.22 µM; in test [3], over 46 µM; in test [17] it was 2 µM (active); in test [7], 3.16 µM (active). In test [8], the Potency is 11.2 µM (active). Further, the activity change, negative = inhibition in [10] was -7.38%; in [11] it was 8.9%. The compound was classed as inactive in [12]. Further, the Potency entry in test [9] was “inactive”.
As for `COc1ccccc1-c1nc(N2CCN(C)CC2)c2ccccc2n1`, the activity change, negative = inhibition in [10] was 9.75%; in [11], 4.89%. Moreover, the Potency was 12.6 µM (active) in test [2], over 46 µM in test [13] and over 46 µM in test [3]. The call in test [12] and in test [6] was inactive. Also, the Potency result in test [4], in test [5], in test [7], in test [8] and in test [9] was “inactive” each time.
